Experimental data published in PubChem BioAssay.
Calls of active or inactive are those of the source.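 Rule for the calls, unless noted: active = compounds that lower survival of HCT116 colon cancer cells in the luminescence readout, no numeric limit stated; inactive = the rest.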

Experiments:
[1] = Wnt pathway potentiators raising nuclear beta-catenin – imaging, WNT3A-conditioned medium, mouse C2C12, NPC library, primary screen (AID 1117326; in the data active = nuclear beta-catenin stimulation mostly above about 4.2%, no sharp cut-off; inactive = mostly below about 10%; note: reference of the scale not given here); settings: stronger effect = higher value
[2] = stimulators of insulin release from INS-1E, primary screen, cell-based, 5 mM glucose, NPC library (AID 1117329;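 active = compound raises insulin release from rat beta cells at 5 mM glucose, no numeric limit stated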; note: reference of the scale not given here); settings: rat INS-1E insulin secretion, at 10 µM, stronger effect = higher value
[3] = growth inhibition of GSK3B-pretreated HCT116 cells – cell-based, CellTiter-Glo, 0.2 to 20 µM (AID 1117336;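 active = compounds lowering colon cancer cell viability after pretreatment blocking the GSK3B kinase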); settings: HCT116 viability after GSK3B inhibitor, at 20 µM, stronger effect = higher value
[4] = inhibition of endothelial tube formation, primary screen, imaging, VEGF stimulated, CD31 staining, tube area, NPC library (AID 1117340;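 active = compound that reduces growth-factor-driven endothelial tube area in a mixed cell culture, no cutoff stated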); settings: VEGF-stimulated ADSC/ECFC co-culture, at 10 µM, stronger effect = higher value
[5] = GLP1 release stimulators, primary, NCI-H716, NPC library (AID 1117341;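 active = compound raises GLP1 secretion from the human gut endocrine cells, with no numeric limit stated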; note: reference of the scale not given here); settings: NCI-H716 cells, at 10 µM, stronger effect = higher value
[6] = HCT116 colon cancer cell growth inhibition, primary screen, CellTiter-Glo luminescence, NPC library (AID 1117342); settings: at 20 µM (top of the series)
[7] = reduced SW480 viability measured with CellTiter-Glo, NPC library, primary (AID 1117343;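 active = compounds that lower viability of the colon cancer cells in the luminescence readout, with no numeric limit stated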); settings: CellTiter-Glo luminescence; at 20 µM (top of the series)
[8] = NPC library primary testing for decreased DLD-1 cell viability via CellTiter-Glo (AID 1117346;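 active = compounds that lower survival of DLD-1 colon cancer cells in the luminescence readout, no cutoff given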); settings: DLD-1 viability, CellTiter-Glo luminescence; at 20 µM (top of the series)

CC(Cc1ccccc1)NC=O (stereo not given)
inactive: nuclear beta-catenin stimulation ([1]; at 10 µM) -2.3% | insulin secretion stimulation [2] 1.5% | viability decrease [3] -5.7% | tube area decrease [4] 1.3% | GLP1 secretion stimulation [5] -5.4% | inhibition of viability [6] 8.8% | viability decrease (inhibition) [7] 16.7% | viability decrease (inhibition) [8] -4.6%
-0.1%: nuclear beta-catenin stimulation ([1]; stimulation, at 2 µM)

COC1CC(=C(c2cccs2)c2cccs2)C[N+](C)(C)C1 (stereo not given)
inactive: nuclear beta-catenin stimulation ([1]; at 10 µM) -1.6% | insulin secretion stimulation [2] 0.1% | viability decrease [3] -13.9% | tube area decrease [4] 10.1% | GLP1 secretion stimulation [5] -0.6% | inhibition of viability [6] 8.3% | viability decrease (inhibition) [7] -2.9% | viability decrease (inhibition) [8] -0.4%
1.1%: nuclear beta-catenin stimulation ([1]; stimulation, at 2 µM)

CCc1ccc(C2CCNCC2)cc1
-0.7%: nuclear beta-catenin stimulation ([1]; stimulation, at 2 µM)
inactive: nuclear beta-catenin stimulation ([1]; at 10 µM) -1.4% | insulin secretion stimulation [2] 4% | viability decrease [3] -2.8% | tube area decrease [4] 1.2% | GLP1 secretion stimulation [5] -5.6% | inhibition of viability [6] 24.1% | viability decrease (inhibition) [7] 9% | viability decrease (inhibition) [8] -8.7%

CC(C)(C)c1cc(O)ccc1O
inactive: nuclear beta-catenin stimulation ([1]; at 10 µM) 2.1% | insulin secretion stimulation [2] 0% | viability decrease [3] 11.8% | GLP1 secretion stimulation [5] -1% | inhibition of viability [6] -45.9% | viability decrease (inhibition) [7] 17.3% | viability decrease (inhibition) [8] -12%
active: tube area decrease [4] 50.3%
2.2%: nuclear beta-catenin stimulation ([1]; stimulation, at 2 µM)

O=c1c(C2CC(c3ccc(-c4ccc(Br)cc4)cc3)Cc3ccccc32)c(O)sc2ccccc12 (stereo not given)
-2.4%: nuclear beta-catenin stimulation ([1]; stimulation, at 2 µM)
active: viability decrease [3] 117% | inhibition of viability [6] 123% | viability decrease (inhibition) [7] 157% | viability decrease (inhibition) [8] 101%
inactive: nuclear beta-catenin stimulation ([1]; at 10 µM) 0% | insulin secretion stimulation [2] 1.05% | tube area decrease [4] 34.2% | GLP1 secretion stimulation [5] 4.8%

CC(C)=C[C@@H]1[C@@H](C(=O)OCc2coc(Cc3ccccc3)c2)C1(C)C
active: viability decrease (inhibition) [7] 87.8%
0.4%: nuclear beta-catenin stimulation ([1]; stimulation, at 2 µM)
inactive: nuclear beta-catenin stimulation ([1]; at 10 µM) 0.3% | insulin secretion stimulation [2] -3.4% | viability decrease [3] 14.7% | tube area decrease [4] 12.6% | GLP1 secretion stimulation [5] -0.4% | inhibition of viability [6] 12.9% | viability decrease (inhibition) [8] 23.4%

CCC(CC)(CNC(=O)CCCO)c1cccc(OC)c1
-0.7%: nuclear beta-catenin stimulation ([1]; stimulation, at 2 µM)
inactive: nuclear beta-catenin stimulation ([1]; at 10 µM) -1.1% | insulin secretion stimulation [2] 0.4% | viability decrease [3] -15.7% | tube area decrease [4] 11.5% | GLP1 secretion stimulation [5] -1.4% | inhibition of viability [6] -6.33% | viability decrease (inhibition) [7] -5.8% | viability decrease (inhibition) [8] -6.4%

CNC(C)[C@@H](O)c1ccc(O)cc1 (stereo not given in full)
inactive: nuclear beta-catenin stimulation ([1]; at 10 µM) 0.7% | insulin secretion stimulation [2] 4.8% | viability decrease [3] -4.1% | tube area decrease [4] -8.3% | GLP1 secretion stimulation [5] -5% | inhibition of viability [6] 3.4% | viability decrease (inhibition) [7] 27.7% | viability decrease (inhibition) [8] 6%
1.3%: nuclear beta-catenin stimulation ([1]; stimulation, at 2 µM)

CCOC(=O)c1ncn2c1CN(C)C(=O)c1c(I)cccc1-2
inactive: nuclear beta-catenin stimulation ([1]; at 10 µM) -0.1% | insulin secretion stimulation [2] 0.8% | viability decrease [3] 3.6% | tube area decrease [4] -12.8% | GLP1 secretion stimulation [5] -0.9% | inhibition of viability [6] 11.2% | viability decrease (inhibition) [7] -7.6% | viability decrease (inhibition) [8] -11.3%
-0.1%: nuclear beta-catenin stimulation ([1]; stimulation, at 2 µM)

CC(C)NCC(O)c1ccc([N+](=O)[O-])cc1 (stereo not given)
active: viability decrease (inhibition) [7] 33.9%
-1%: nuclear beta-catenin stimulation ([1]; stimulation, at 2 µM)
inactive: nuclear beta-catenin stimulation ([1]; at 10 µM) -2.4% | insulin secretion stimulation [2] 5.1% | viability decrease [3] -1% | tube area decrease [4] 15% | GLP1 secretion stimulation [5] -0.9% | inhibition of viability [6] 17.5% | viability decrease (inhibition) [8] 1.9%

CC1(C)S[C@@H]2[C@H](N)C(=O)N2[C@@H]1C(=O)O
inactive: nuclear beta-catenin stimulation ([1]; at 10 µM) 0.4% | insulin secretion stimulation [2] -0.3% | viability decrease [3] -4.5% | tube area decrease [4] 7.5% | GLP1 secretion stimulation [5] 0% | inhibition of viability [6] 2.1% | viability decrease (inhibition) [7] 6.9% | viability decrease (inhibition) [8] -4.4%
3%: nuclear beta-catenin stimulation ([1]; stimulation, at 2 µM)

CCO[C@H]1O[C@@H]2OC3(C)CC[C@H]4[C@H](C)CC[C@@H]([C@H]1C)[C@@]24OO3
inactive: nuclear beta-catenin stimulation ([1]; at 10 µM) 6.9% | insulin secretion stimulation [2] 2.6% | tube area decrease [4] 34.8% | GLP1 secretion stimulation [5] 6.1% | inhibition of viability [6] 34.8% | viability decrease (inhibition) [7] 37.5% | viability decrease (inhibition) [8] 37.1%
active: viability decrease [3] 50.5%
25.2%: nuclear beta-catenin stimulation ([1]; stimulation, at 2 µM)

O=C(O)c1ccc(=O)[nH]c1
0.8%: nuclear beta-catenin stimulation ([1]; stimulation, at 2 µM)
inactive: nuclear beta-catenin stimulation ([1]; at 10 µM) 0.4% | insulin secretion stimulation [2] 2.6% | viability decrease [3] 3.2% | tube area decrease [4] -2.4% | GLP1 secretion stimulation [5] -0.3% | inhibition of viability [6] 7.7% | viability decrease (inhibition) [7] -13.1% | viability decrease (inhibition) [8] -3.9%

Cc1nnc2n1-c1sc(CCc3ccc(CC(C)C)cc3)cc1C(c1ccccc1Cl)=NC2C (stereo not given)
active: viability decrease [3] 110% | tube area decrease [4] 48.1% | GLP1 secretion stimulation [5] 20.1% | inhibition of viability [6] 113% | viability decrease (inhibition) [7] 134% | viability decrease (inhibition) [8] 102%
inactive: nuclear beta-catenin stimulation ([1]; at 10 µM) -1% | insulin secretion stimulation [2] 4.1%
3.8%: nuclear beta-catenin stimulation ([1]; stimulation, at 2 µM)

NNc1ccccc1
inactive: nuclear beta-catenin stimulation ([1]; at 10 µM) 0.8% | insulin secretion stimulation [2] -1.6% | viability decrease [3] 14.6% | tube area decrease [4] 26.7% | GLP1 secretion stimulation [5] 3.7% | inhibition of viability [6] -3.85% | viability decrease (inhibition) [7] 45% | viability decrease (inhibition) [8] 21.2%
2.4%: nuclear beta-catenin stimulation ([1]; stimulation, at 2 µM)
